In the library only some 4.7% were active in any assay of this set; here they are far more common.
D1 agonist – Allosteric Agonists of the Human D1 Dopamine Receptor: qHTS; D(1A) dopamine receptor (Homo sapiens), P21728; 360,000 tested, 1% active; HEK293 T-REx D1 cells, calcium flux, agonist mode; activation, % at 2 µM; further: 0% is about no effect
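Agonism was scored from calcium flux recorded over 180 s (1 read/s) after pintool compound addition, following a 10-cycle baseline. Cells were inducible force-coupled HEK293 TREx D1, plated overnight at 30 C and loaded with no-wash calcium dye.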
D1 PAM – Potentiators of Human D1 Dopamine Receptor: qHTS; HEK293 TREx D1 cells, calcium flux, dopamine EC20 potentiation; 360,000 tested, 0.036% active; potentiation, % at 10 µM; in the data active means potentiation above about 30%; further: 0% is about no effect
D1 antagonist – Antagonist of Human D 1 Dopamine Receptor: qHTS. D(1A) dopamine receptor (Homo sapiens), P21728. HEK293 TREx D1 cells, calcium flux, dopamine EC80; hits give low values. activity change, negative = inhibition, % at 10 µM. 360,000 tested, 3.2% active. AID 504652, 2011; in the data active means activity change below about -30%; further: on the % scale 0 is the no-effect control and ±100 the full control effect
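Cells carrying a force-coupled, tetracycline-inducible human D1 receptor report calcium flux. Each well gets a 10 s baseline, compound with 180 s monitoring, then an EC80 dopamine stimulus with a second 180 s kinetic read.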
TRHR enhancer – qHTS for Small Molecule Agonists and Allosteric Enhancers of Human TRH Receptor: Primary Screen for Enhancers; Thyrotropin-releasing hormone receptor (Homo sapiens), P34981; TRHR cells, fluo-8 calcium fluorescence, EC20 TRH enhancement; enhancement, % at 2 µM; 360,000 tested, 0.66% active; AID 493056, 2011; in the data active means enhancement above about 30%; further: 0% is about no effect
Target sequence (P34981 whole entry, looked up): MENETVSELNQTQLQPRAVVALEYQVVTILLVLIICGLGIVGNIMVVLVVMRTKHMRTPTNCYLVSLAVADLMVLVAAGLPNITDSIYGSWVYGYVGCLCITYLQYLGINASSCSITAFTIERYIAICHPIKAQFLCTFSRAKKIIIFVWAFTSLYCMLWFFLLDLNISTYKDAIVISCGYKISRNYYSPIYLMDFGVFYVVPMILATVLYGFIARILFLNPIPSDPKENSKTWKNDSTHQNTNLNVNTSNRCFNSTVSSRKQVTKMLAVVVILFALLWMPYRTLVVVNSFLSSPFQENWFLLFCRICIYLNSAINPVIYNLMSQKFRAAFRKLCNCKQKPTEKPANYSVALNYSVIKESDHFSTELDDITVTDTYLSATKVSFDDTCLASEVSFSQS
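Enhancer read-out: after compound pinning and an initial kinetic agonist-mode read, an EC20 of TRH (10 nM final) was injected and fluo-8 calcium signal (Ex 480/Em 530) followed at 1 s/cycle for 100 cycles in TRHR-expressing cells.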
TRHR agonist – qHTS for Small Molecule Agonists and Allosteric Enhancers of Human TRH Receptor: Primary Screen for Agonists. AID 493084, 2011. TRHR cells, calcium flux fluo-8, FDSS agonist mode. 360,000 tested, 0.18% active. activation, % at 2 µM; further: 0% is about no effect
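Read-out: compound-evoked intracellular calcium rise in TRHR cells, fluo-8 dye, kinetic FDSS fluorescence at 1 s/cycle following a 10-cycle baseline. Cells cultured overnight before dye loading (30 min–1.5 h, RT).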
The depositor's hits bear a star; . = no result shown; ! = not confirmed by another sample. Unless noted, no stated cut-off is given here; in the data, active means activation above about 30%; inactive means the rest.

SMILES	D1 agonist	D1 PAM	D1 antagonist	TRHR enhancer	TRHR agonist
CC(C)Oc1ccc(C(CC(=O)NCCCN(C)C)c2ccc(F)cc2)cc1 (stereo not given)	2	-7	-37*	2	0
CC1CCN(C(=S)c2ccc(O)cc2)CC1	1	-12	-75*	-3	0
COc1cc(/C=N/N=C2\CC3CCC2(C)C3(C)C)ccc1O (stereo not given)	3	0	-60*	0	0
COc1ccc(-n2c(=O)c3ccc(C(=O)NCc4ccc(C)cc4)cc3n(Cc3ccc(C)cc3)c2=O)cc1	4	-1	12	-5	0
O=C(Nc1cccc(C(=O)N2CCN(c3ccccc3)CC2)c1)c1nsc2ccccc12	3	-2	-2	-2	0
Cn1cnc2c(=O)oc3ccc(S(=O)(=O)N4CCN(c5cccc(C(F)(F)F)c5)CC4)cc3c21	-1	-3	-7	0	0
O=C(c1ccccc1)c1ccc(OCC(O)CNCc2cccc(Cl)c2)cc1 (stereo not given)	43*	-2	-5	7	3
COCCOc1ccc(C(F)(F)F)cc1NC(=O)COC(=O)c1c(C)noc1C	3	-4	25	34*	-1
O=C(Cn1ncc(Cl)c(Cl)c1=O)NC1CCCCC1	2	-11	-37*	-3	0
COc1ccccc1CNC(=O)CCCCn1c(=O)c2ccccc2n(CC(=O)Nc2c(C)cc(C)cc2C)c1=O	-3	2	-4	-2	0
Cc1ccc(CNC(=O)c2cc(-c3ccc(C)cc3)nc3n[nH]c(-c4cccc([N+](=O)[O-])c4)c23)cc1	0	-2	14	0	0
O=C(Nc1ccncc1)Nc1ccc(Br)cc1Cl	4	-7	-34*	-4	1
O=c1c2oc3ccccc3c2n(Cc2ccccc2F)c(=O)n1Cc1ccco1	1	0	-3	8	-1
CCCCNC(=O)Cn1c(=O)cc(C)c2c(C)nn(-c3cccc(Cl)c3C)c21	-1	-5	-4	-6	0
CCCCn1nnc(NC(=O)c2cc3ccccc3o2)n1	2	6	-36*	4	2
C#CCOCCOCCOCCNc1nc(N2CCN(C(=O)CCCCCCCCCCNC(=O)[C@H](CCCCN)n3cc(CCO)nn3)CC2)nc(N2CCN(C(=O)CCCCCCCCCCNC(=O)[C@H](CCCCN)n3cc(C[C@@H](C)CC)nn3)CC2)n1	70*	13	30	-4	1
CCOc1ccc(S(=O)(=O)NCC(c2cccs2)S(=O)(=O)c2ccc(C)cc2)cc1 (stereo not given)	5	-3	.	-3	0
Cc1oc2c(c1C(=O)Nc1ccc(Cl)cc1F)C1=NCCN1C=N2	1	3	-7	-10	0
COc1ccc(-c2noc(-c3ccc(NCc4ccco4)c([N+](=O)[O-])c3)n2)cc1OC	-1	1	-41*	-3	1
CCN(CC)C(=O)c1nn(-c2ccc(OC)cc2)c(=O)c2c(N)scc12	2	-4	-12	-3	-1
CN(C)S(=O)(=O)c1ccc(S(=O)(=O)NCc2cccs2)cc1	3	-7	17	-1	1
COc1ccc(Oc2ccc(N/C=C3\CCCC3=O)cc2)cc1	7	-5	3	0	0
CCCn1c(NC(=O)c2cccc(C)c2C)nc2ccccc21	2	-5	-49*	4	0
Cc1ccc(C(=O)Nc2ccc(N3CCN(C(=O)c4ccco4)CC3)cc2)cc1	2	2	-9	-10	-1
NC(=O)c1ccc(NC(=O)COC(=O)CCC(=O)c2ccc(Cl)cc2)cc1	2	-7	-31*	1	0
CCOCCCNC(=O)c1cnc2sc(N3CCCCCC3)nn2c1=O	0	-1	-31*	5	0
CC(C)CSC1=NSC2=NC(=O)/C(=C\c3coc4ccccc4c3=O)C(=N)N12	240*	-9	-22	-3	51*
N#Cc1nc(COc2ccc(F)cc2)oc1N1CCN(Cc2ccccc2)CC1	2	1	1	1	0
COc1ccc(Cl)cc1NC(=O)CSc1nc(-c2ccccc2)c2ccccc2n1	3	5	3	-3	2

Screens as filed in PubChem.
